Data as given in ChEMBL document CHEMBL3988442, “University of Dundee, Small-Polar-MMV Screening Library” (2021).
Out of some 48,000 compounds screened, about 13,000 (27%) showed an effect of 50% or more. Some of the results follow.

Tested on: Wolbachia pipientis
Experiment: Anti-Wolbachia Cell-Based Screen
Type: functional
Parameters: scale not given: in the data most compounds retested in dose-response had high values
Conditions: 5 µM

| Structure (SMILES) | Percent Effect [%] |
| --- | --- |
| CN(Cc1ccc2nonc2c1)C(=O)CCc1cc2n(n1)CCCNC2 | -9.744 |
| CCOCCCNC(=O)CCSCc1csc(C)n1 | 4.852 |
| COc1ccc(-n2ncc(C(C)NC3Cc4ccccc4C3)c2C)cc1 (stereo not given) | 4.346 |
| CCc1cnc(CN(C)C2CCN(CCc3ccccn3)C2)o1 (stereo not given) | -9.613 |
| CC1CN(C)CCN1C(=O)c1cccn1Cc1cccnc1 (stereo not given) | 1.342 |
| Cc1ccc(C(=O)NCC(O)c2cnn(C)c2)c(Br)c1 (stereo not given) | 99.45 |
| Cc1cccc(CN2CCN(C(=O)c3ccc(C)[nH]c3=O)CC2)c1 | -0.706 |
| O=C(CCNC(=O)NC1CC1)NCc1ccccc1 | 4.625 |
| CN1CCC(CNC(=O)Cc2ccc(N(C)C)cc2)CC1 | -0.2873 |
| CC(C)CC(=O)N1CC(=O)N(Cc2ccco2)CC(O)C1 (stereo not given) | 81.13 |
| CCN1CCOC(CNCc2cnc(C(C)(C)C)s2)C1 (stereo not given) | 96.59 |
| CC(C)(C)OC(=O)N1CC(CC(=O)NCc2ccsc2)C1 | -134.2 |
| CC1CCN(S(=O)(=O)N2C[C@H](c3ccccc3)[C@@H](N)C2)CC1 | -3.535 |
| CC(C)CNC(=O)c1cc(C2CC2)nc2onc(C3CCNCC3)c12 | 97.28 |
| CCc1nnc(CN2CCC(C3CCCCCN3C(=O)C3CC3)CC2)o1 (stereo not given) | 5.041 |
| Cc1cc(CN2CCCC(Cn3cncn3)C2)no1 (stereo not given) | 117 |
| Cc1cccc(CN2C[C@@H]3COC[C@]3(CNC(=O)c3ccsc3)C2)n1.O=C(O)C(F)(F)F.O=C(O)C(F)(F)F | 8.722 |
| Cn1cnnc1C1CCCN(C(=O)c2ccccn2)C1 (stereo not given) | 140.5 |
| CCOc1cc(F)ccc1NS(=O)(=O)c1cc(C)c(C(=O)O)s1 | 9.69 |
| COc1ccccc1CN1CCC(Cc2cnc(CN(C)C)cn2)CC1 | 110 |
| CNCc1cn(CC2CCN(CC(C)(C)CN3CCCC3)CC2)nn1 | -11.44 |
| O=C(c1ccoc1)N1CCO[C@]2(CCC[C@@H]2COCc2ccncc2)C1 | -6.569 |

| Structure (SMILES) | Percent Effect [%] |
| --- | --- |
| O=C(O)C(F)(F)F.O=C(O)C(F)(F)F.c1cc(CN2CCC3(CC2)CC(N2CCCC2)CO3)co1 (stereo not given) | -12.83 |
| CC(C)(C)OC(=O)N1CC(=O)N(Cc2ccco2)CC(O)C1 (stereo not given) | 112.7 |
| CN(Cc1nc(-c2cccs2)no1)Cc1nc2c(s1)CCCC2 | -10.58 |
| CNC(=O)C1Cn2ccnc2C2(CCN(C(=O)c3ccccn3)CC2)O1 (stereo not given) | -8.502 |
| CC(C)N1CCC(CC(=O)NCCc2cc(O)ncn2)CC1 | -16.23 |
| OCCNc1cc(-c2ccncc2)ncn1 | 123.3 |
| Cc1cccc(C2CCCN(C(=O)CN3CCOC3=O)C2)c1 (stereo not given) | -2.013 |
| CC(C)c1cc(C(=O)N2CCC3(CCc4ccccc4C(=O)N3)C2)no1 (stereo not given) | 122.1 |
| Cc1[nH]c(=O)[nH]c(=O)c1CN1CCCC(CCc2ccccc2F)C1 (stereo not given) | 3.318 |
| O=C(CN1CCCC1c1nc2cc(F)ccc2[nH]1)NCc1ccccn1 (stereo not given) | -7.361 |
| Cc1cc(C(=O)NCCSC2CCCC2)no1 | -0.7527 |
| C/C=C(\C)CN1C[C@H](NC(=O)CN2CCCC2=O)[C@@H](c2ccc(C)o2)C1 | 97.75 |
| COc1c(CNCc2cccnc2N2CCOCC2)c(C)nn1C | 98.1 |
| CCNC(=O)N1CCC(NC(=O)NCCc2cc3ccccc3o2)C1 (stereo not given) | -2.435 |
| Cc1cccc(CN2C[C@@H]3CN(C(=O)c4ccsc4)C[C@@H]3C2=O)n1.O=C(O)C(F)(F)F | -3.63 |
| Cc1ccc(CC(=O)N(CC2CN(C)CCO2)c2nccs2)cn1 (stereo not given) | 90.15 |
| CCOCc1cnc2n1CCN(Cc1scnc1C)C2C.O=C(O)C(F)(F)F (stereo not given) | -10.4 |
| CC(C(=O)N1CCN(CCOc2ccccc2)CC1)n1cc(Cl)cn1 (stereo not given) | 9.787 |
| COc1nn(C)c2c1CCCN(S(=O)(=O)c1cccc(C)c1)C2 | 0.0765 |
| Cc1cc(CN2CCN(C(=O)CCc3cccc(F)c3F)CC2)on1 | -11.44 |
| CCCc1nc(C)c(C(=O)NCc2ccc(C)n2C)s1 | 17.26 |
| Cc1cn2c(n1)C(CNCc1ccc(C)s1)CCC2 (stereo not given) | 5.575 |

| Structure (SMILES) | Percent Effect [%] |
| --- | --- |
| CCc1nccn1CCC(=O)N1CC[C@@H](c2ccc(F)cc2)[C@H](O)C1 | -13.2 |
| Cc1nnc(N2C[C@H]3OCC[C@H]3[C@H](C(=O)NCC3CC3)C2)s1.O=C(O)C(F)(F)F | -6.656 |
| CCN1CCn2nc(CCC(=O)N3CCCC3)cc2C1 | 0.2115 |
| CC(C)(C)S(=O)(=O)CCNC(=O)NCCCc1cccc(F)c1 | 22.42 |
| Brc1ccc(CNCc2nnc3n2CCC3)s1.Cl | 7.308 |
| O=C(O)C(F)(F)F.O=C([C@@H]1C[C@H]2[C@H](CCN2Cc2nccs2)O1)N1CCOCC1 | -8.158 |
| Cc1ccccc1C(CNC(=O)CSc1nnc(N)s1)N(C)C (stereo not given) | -0.498 |
| CN1C(=O)C(c2ccccc2)CC12CCN(CCN)CC2 (stereo not given) | -103.7 |
| CNC(=O)C1CN(C(C)C)CCN1c1ncccn1 (stereo not given) | 82.95 |
| N#Cc1cn[nH]c1NCc1cc(I)cc(I)c1O | 96 |
| O=C1NC[C@@]2(C(=O)O)CN(Cc3cccc(OC4CCCC4)c3)C[C@@H]12 | -26.72 |
| CN(Cc1ccc(C(=O)NCC2COCCO2)c(=O)[nH]1)CC(C)(C)C (stereo not given) | -4.558 |
| Cc1nc(CN(C)C2CCN(Cc3cnc(C)s3)C2)no1 (stereo not given) | 106.5 |
| CC(C)c1cc2c(s1)NC(c1ccccn1)NC2=O (stereo not given) | 80.13 |
| CC/C=C(/C)C(=O)N1CSCC1C(=O)N(C)CCc1ccncc1 (stereo not given) | -7.241 |
| CCN(CC(F)(F)F)C(=O)C1CCCN(Cc2ccno2)C1 (stereo not given) | -5.798 |
| Cc1cccc(CN(Cc2ccccn2)Cc2ncc(C(C)(C)C)o2)c1 | -46.43 |
| CCOc1ccc(C(=O)NC2CCN(c3ncccn3)CC2)cc1C | 5.908 |
| Cc1noc(-c2c[nH]nc2C2CCCN2C(=O)c2ccccc2)c1C (stereo not given) | 143.3 |
| CC(C)c1ccc(-c2nonc2N)cc1 | 135.4 |
| COCCn1cnc2c(F)cc(Br)cc2c1=O | 109.9 |
| Cc1nn(C)c(Cl)c1C(=O)NCc1cccnc1N1CCOCC1 | 97.98 |

| Structure (SMILES) | Percent Effect [%] |
| --- | --- |
| O=C(Cc1ccc(F)cc1)NCC1CCN(Cc2ccsc2)CC1 | 152.7 |
| Cn1cnnc1CN1CCC2(CCC(=O)N(Cc3ccccc3)C2)CC1 | -10.98 |
| Fc1ccc(CN2CCc3ncnc(C4CCOC4)c3CC2)cc1.O=C(O)C(F)(F)F (stereo not given) | -4.98 |
| CC(C)COC(C)C(=O)N1CCCCCC1 (stereo not given) | -3.624 |
| CCc1n[nH]c(C2CN(C(=O)CCn3ccccc3=O)CCO2)n1 (stereo not given) | 105.3 |
| c1ccc(-c2noc(CCCN3CCCC3Cn3cncn3)n2)cc1 (stereo not given) | 100.9 |
| CN(C)Cc1cnc2n1CCN(Cc1ccsc1)CC2.O=C(O)C(F)(F)F.O=C(O)C(F)(F)F | -11.04 |
| CC(C)Cn1cnnc1C1CCCN1C(=O)c1cc2ccccn2c1 (stereo not given) | -13.41 |
| CCN1CCCC(c2c(-c3ccccc3)ncn2CCCO)C1 (stereo not given) | -4.818 |
| Cc1cnn(CC2CN(Cc3nnc(-c4occc4C)o3)CCO2)c1 (stereo not given) | -2.933 |
| COc1ccc(C(=O)NC2COc3ccccc3C2)cc1OCC(=O)O (stereo not given) | -8.358 |
| CC(NC(=O)CN1CCN(Cc2ccc(Br)s2)CC1)c1ccccc1 (stereo not given) | -2.941 |
| CN(Cc1ccccc1O)C(=O)NC1CCCN(c2ncccn2)C1 (stereo not given) | -16.23 |
| Cc1ccc(OCC(O)CN(C)CC(=O)NC(C)C)c(C)c1 (stereo not given) | 0.9379 |
| CN1CCN(Cc2n[nH]c(=O)n2CC2CCCCC2)CC1 | 12.01 |
| CCC(C)(C)C1CCCN1C(=O)c1coc(S(=O)(=O)NC)c1 (stereo not given) | 25.9 |
| CCN(CC)S(=O)(=O)N1CCCC(c2cccc(C(=O)O)c2)C1 (stereo not given) | 14.6 |
| CC(=O)Nc1nc(C(=O)N2CCCCC2Cn2cccn2)cs1 (stereo not given) | 109.7 |
| Cc1cc(-c2cnc(NC3CCCCC3)nc2-c2ccco2)on1 | 96.71 |
| CCCOC1CCCN(c2nc(CC)nc3c2cnn3C)C1 (stereo not given) | 107.1 |
| CNC(=O)C1CCC(NC(=O)N(C)Cc2c(C)noc2C)CC1 (stereo not given) | 3.279 |
| COCCn1ccnc1-c1[nH]cnc1C | 8.201 |

| Structure (SMILES) | Percent Effect [%] |
| --- | --- |
| Cc1cccc(CN2Cc3[nH]nc(COCCO)c3C2)n1.O=C(O)C(F)(F)F | -6.746 |
| Cn1cncc1CN1CCC2(CCCN2c2ncccn2)CC1.O=C(O)C(F)(F)F | 7.027 |
| Cc1nnc(N2C[C@@H]3CCCO[C@@H]3[C@H](N(C)C)C2)s1 | -8.785 |
| O=C(NCCNc1cc(N2CCCC2)ncn1)c1cnccn1 | 10.51 |
| O=C1CCC2(CCCN(C(=O)c3cccnc3)CC2)N1 (stereo not given) | -2.669 |
| CC(C)(CN1CCCC1)CN1CCC(Cn2cc(CCO)nn2)CC1 | 39.97 |
| COCC(=O)N1CCN(Cc2nnc(C(C)(C)C)o2)CC1 | -20.23 |
| O=C(O)C(F)(F)F.O=C(O)C(F)(F)F.c1cn2c(n1)CN(C1CCOCC1)CC(CN1CCCC1)C2 (stereo not given) | -10.3 |
| Cc1noc(C)c1CCC(=O)N1CCCN(Cc2cscn2)CC1 | -9.58 |
| COc1ccc(CCNC(C)c2ccc3[nH]c(=O)[nH]c3c2)cc1OC (stereo not given) | 106.6 |
| Cc1noc(C)c1CNc1cc(N2CCCC2CO)ncn1 (stereo not given) | -3.514 |
| CS(=O)(=O)CC(=O)N1C[C@@H]2CN(Cc3ccoc3)CCO[C@@H]2C1 | -2.254 |
| Cc1nnc(NCC2(c3ccccc3)CCC2)c(C#N)c1C | 7.557 |
| COc1cc(CN(CCCN(C)C)Cc2ccccn2)cc2c1OCO2.O=C(O)CC(O)(CC(=O)O)C(=O)O | 126.3 |
| CC(C(=O)N(C)C)S(=O)(=O)c1cc2c(cc1Cl)OCCO2 (stereo not given) | 4.925 |
| CN(Cc1cccs1)C(=O)CN1CCCCC1Cn1cncn1 (stereo not given) | -8.193 |
| OC(CN1CCN(CC(F)F)CC1)c1ccc(Br)cc1 (stereo not given) | 2.807 |
| Cc1cccc2c(=O)c(C(=O)N3CCCC4(CN(C)C(=O)O4)C3)c[nH]c12 (stereo not given) | 3.697 |
| O=C(NCc1ccc(Br)c(F)c1)Nc1cn[nH]c1 | 110.2 |
| Nc1cc(O)nc(CCNC(=O)CC[C@@H]2CCCN3CCCC[C@H]23)n1 | -22.38 |
| CCn1ncc2c1CCCC2NCc1cccc2c1OCCO2 (stereo not given) | 5.32 |
| CCc1nnc(CN2CCN(C(=O)c3cc4ccccc4[nH]3)CC2)o1 | 0.1099 |
